For part of these data: Results with a measured potency or affinity are listed apart.
Key:
[1] = target: T1, Methionyl-tRNA synthetase, putative (Leishmania donovani (strain BPK282A1)) (UniProt E9BF75); assay: Leishmania donovani Methionine tRNA synthetase (LdMetRS):v7. Dose response assay; format: functional; design: conc 80 nM, time 150 minutes
T1 sequence (whole entry): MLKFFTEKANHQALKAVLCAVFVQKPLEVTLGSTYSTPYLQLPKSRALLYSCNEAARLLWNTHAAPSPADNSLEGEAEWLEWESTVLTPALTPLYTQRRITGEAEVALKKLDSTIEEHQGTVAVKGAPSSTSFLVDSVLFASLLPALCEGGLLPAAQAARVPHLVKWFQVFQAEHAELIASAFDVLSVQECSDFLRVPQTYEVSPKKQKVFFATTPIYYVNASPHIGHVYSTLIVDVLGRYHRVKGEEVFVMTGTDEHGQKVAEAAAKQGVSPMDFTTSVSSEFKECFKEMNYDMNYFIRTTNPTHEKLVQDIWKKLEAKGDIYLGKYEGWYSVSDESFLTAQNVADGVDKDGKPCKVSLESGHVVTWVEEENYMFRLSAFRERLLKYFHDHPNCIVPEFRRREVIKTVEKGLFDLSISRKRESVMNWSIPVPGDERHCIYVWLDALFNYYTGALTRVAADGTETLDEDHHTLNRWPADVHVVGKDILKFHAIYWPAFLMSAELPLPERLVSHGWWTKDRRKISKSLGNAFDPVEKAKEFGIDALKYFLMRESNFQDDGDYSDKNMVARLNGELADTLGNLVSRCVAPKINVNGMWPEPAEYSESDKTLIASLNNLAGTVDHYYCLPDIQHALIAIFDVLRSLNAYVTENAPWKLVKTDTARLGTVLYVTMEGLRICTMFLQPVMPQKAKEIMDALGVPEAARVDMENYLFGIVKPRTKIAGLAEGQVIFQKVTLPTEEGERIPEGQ

[2] = target: Protein translocase subunit SecA (Escherichia coli (strain K12)) (UniProt P10408); assay: Assay to Identify E. coli SecA ATPase Inhibitors; format: functional; design: scale not given: direction of the effect not stated beside the values; settings: 30 µM
Protein translocase subunit SecA (Escherichia coli (strain K12)), sequence (P10408 whole entry): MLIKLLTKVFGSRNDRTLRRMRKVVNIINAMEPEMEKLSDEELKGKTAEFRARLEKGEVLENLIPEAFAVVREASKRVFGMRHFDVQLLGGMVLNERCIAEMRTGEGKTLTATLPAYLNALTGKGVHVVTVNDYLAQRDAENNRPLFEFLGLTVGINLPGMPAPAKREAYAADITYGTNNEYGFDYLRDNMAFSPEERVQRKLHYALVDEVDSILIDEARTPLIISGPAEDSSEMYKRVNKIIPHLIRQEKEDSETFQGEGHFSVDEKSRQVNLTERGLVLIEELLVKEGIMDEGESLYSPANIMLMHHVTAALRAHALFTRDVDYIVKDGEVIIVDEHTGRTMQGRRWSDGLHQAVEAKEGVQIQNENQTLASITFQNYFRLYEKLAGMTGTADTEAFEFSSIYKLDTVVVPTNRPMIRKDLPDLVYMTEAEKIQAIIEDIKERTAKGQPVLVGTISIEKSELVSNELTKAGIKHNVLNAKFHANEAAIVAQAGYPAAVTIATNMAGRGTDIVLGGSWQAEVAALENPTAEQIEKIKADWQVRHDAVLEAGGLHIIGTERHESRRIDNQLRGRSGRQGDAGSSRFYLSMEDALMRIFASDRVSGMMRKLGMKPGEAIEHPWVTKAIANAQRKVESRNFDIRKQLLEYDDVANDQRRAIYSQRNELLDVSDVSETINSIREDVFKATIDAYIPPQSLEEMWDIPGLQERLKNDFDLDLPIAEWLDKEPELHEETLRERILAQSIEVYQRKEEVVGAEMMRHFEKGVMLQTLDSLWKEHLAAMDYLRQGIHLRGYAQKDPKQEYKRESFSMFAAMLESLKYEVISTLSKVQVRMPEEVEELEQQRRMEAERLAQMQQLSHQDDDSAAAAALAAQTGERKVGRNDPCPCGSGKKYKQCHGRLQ

[3] = target: T2, Ubiquitin-activating enzyme e1, putative (Leishmania donovani (strain BPK282A1)) (UniProt E9BSI1); assay: Leishmania donovani Ubiquitin Activating Enzyme (LdE1); format: functional; design: scale not given: direction of the effect not stated beside the values; settings: 30 µM
T2 sequence (whole entry): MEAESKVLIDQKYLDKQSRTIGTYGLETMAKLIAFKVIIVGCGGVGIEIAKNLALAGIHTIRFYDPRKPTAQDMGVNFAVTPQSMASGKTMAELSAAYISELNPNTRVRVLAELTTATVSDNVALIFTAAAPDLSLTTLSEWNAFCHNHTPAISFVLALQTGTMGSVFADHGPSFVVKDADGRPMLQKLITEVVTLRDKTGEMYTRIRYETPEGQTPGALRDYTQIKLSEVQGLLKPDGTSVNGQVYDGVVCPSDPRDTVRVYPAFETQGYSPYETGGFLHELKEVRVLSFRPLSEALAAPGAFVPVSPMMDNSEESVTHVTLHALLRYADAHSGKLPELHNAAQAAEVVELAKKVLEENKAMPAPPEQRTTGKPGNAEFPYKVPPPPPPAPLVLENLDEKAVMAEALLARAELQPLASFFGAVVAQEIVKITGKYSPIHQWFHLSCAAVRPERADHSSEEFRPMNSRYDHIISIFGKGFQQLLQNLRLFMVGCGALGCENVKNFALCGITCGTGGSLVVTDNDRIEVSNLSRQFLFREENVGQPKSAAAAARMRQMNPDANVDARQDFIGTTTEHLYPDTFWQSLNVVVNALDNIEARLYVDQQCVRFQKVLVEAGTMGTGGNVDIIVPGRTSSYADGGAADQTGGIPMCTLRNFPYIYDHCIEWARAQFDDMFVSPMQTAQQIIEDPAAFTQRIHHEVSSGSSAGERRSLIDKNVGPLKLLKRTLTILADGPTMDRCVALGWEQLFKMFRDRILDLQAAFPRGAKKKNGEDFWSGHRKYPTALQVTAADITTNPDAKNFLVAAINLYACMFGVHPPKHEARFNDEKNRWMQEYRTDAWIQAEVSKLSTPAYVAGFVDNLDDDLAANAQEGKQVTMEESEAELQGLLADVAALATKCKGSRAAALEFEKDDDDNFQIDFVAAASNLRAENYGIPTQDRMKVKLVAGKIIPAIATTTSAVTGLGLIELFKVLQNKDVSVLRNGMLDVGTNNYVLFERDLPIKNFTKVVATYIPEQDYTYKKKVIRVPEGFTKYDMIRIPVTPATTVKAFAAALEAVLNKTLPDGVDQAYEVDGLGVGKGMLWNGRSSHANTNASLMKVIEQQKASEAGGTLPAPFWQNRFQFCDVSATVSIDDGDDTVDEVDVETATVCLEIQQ

[4] = target: T3, Aspartate--tRNA(Asp/Asn) ligase (Mycobacterium tuberculosis (strain ATCC 25618 / H37Rv)) (UniProt P9WFW3); assay: Assay for Asp RNA synthetase-1 from Mycobacterium tuberculosis; format: functional; design: scale not given: direction of the effect not stated beside the values; settings: 30 µM; note: in the data most compounds retested in dose-response had high values
T3 sequence (whole entry): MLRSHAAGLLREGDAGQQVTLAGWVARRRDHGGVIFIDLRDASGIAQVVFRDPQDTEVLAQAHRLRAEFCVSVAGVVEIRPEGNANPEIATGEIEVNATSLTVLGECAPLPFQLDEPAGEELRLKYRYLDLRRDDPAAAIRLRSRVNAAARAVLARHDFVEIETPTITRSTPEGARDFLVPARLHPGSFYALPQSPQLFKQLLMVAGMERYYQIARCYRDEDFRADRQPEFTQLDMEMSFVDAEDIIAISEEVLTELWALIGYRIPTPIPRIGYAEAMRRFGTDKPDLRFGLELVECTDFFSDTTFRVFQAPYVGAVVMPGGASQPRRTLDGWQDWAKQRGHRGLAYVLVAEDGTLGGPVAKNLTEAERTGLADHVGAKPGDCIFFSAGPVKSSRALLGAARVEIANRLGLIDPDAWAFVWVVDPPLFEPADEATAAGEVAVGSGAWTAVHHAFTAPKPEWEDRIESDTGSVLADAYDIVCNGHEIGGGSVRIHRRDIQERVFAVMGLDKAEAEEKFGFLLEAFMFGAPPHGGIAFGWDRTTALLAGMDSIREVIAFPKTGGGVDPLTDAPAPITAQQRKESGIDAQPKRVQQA

[5] = target: AMP-activated protein kinase, AMPK (Homo sapiens) (UniProt P54646+O43741+P54619+Q9UGJ0+Q9Y478+Q13131+Q9UGI9); assay: AMP-dependent Kinase enzyme assay. An in vitro enzyme assay that detects ADP turnover that is directly proportional to AMPK activity. This uses naive AMPK that is activated during the assay with MK-8722; format: functional; design: scale not given: direction of the effect not stated beside the values; settings: 30 µM
[6] = target: Sialic acid-binding Ig-like lectin 9 (Homo sapiens) (UniProt Q9Y336); assay: Hs-Siglec9 ALPHAscreen SOP 20170721; design: scale not given: direction of the effect not stated beside the values; settings: 10 µM
Sialic acid-binding Ig-like lectin 9 (Homo sapiens), sequence (Q9Y336 whole entry): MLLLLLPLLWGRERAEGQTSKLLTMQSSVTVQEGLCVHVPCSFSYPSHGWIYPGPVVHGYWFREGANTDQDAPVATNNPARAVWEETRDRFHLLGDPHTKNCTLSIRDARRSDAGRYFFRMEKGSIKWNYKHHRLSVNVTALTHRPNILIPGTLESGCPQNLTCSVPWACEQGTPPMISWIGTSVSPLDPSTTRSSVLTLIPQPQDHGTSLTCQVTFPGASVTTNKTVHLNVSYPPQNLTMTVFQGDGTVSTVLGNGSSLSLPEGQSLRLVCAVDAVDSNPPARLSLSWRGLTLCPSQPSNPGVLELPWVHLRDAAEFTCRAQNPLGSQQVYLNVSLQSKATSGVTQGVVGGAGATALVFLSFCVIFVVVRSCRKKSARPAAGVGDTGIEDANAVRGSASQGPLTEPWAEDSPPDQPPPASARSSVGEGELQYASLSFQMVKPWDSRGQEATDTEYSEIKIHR

Trypanosoma cruzi = assay: Trypanosoma cruzi phosphomannomutase and mannose-1-phosphate guanylyltransferase assay; format: functional; design: scale not given: direction of the effect not stated beside the values; settings: 10 µM
[7] = target: T4, Arginase-2, mitochondrial (Homo sapiens) (UniProt P78540); assay: in vitro enzyme assay to detect the production of urea directly proportional to the activity of Arginase II; format: functional; design: scale not given: in the data most compounds retested in dose-response had high values; settings: 33.3 µM
T4 sequence (whole entry): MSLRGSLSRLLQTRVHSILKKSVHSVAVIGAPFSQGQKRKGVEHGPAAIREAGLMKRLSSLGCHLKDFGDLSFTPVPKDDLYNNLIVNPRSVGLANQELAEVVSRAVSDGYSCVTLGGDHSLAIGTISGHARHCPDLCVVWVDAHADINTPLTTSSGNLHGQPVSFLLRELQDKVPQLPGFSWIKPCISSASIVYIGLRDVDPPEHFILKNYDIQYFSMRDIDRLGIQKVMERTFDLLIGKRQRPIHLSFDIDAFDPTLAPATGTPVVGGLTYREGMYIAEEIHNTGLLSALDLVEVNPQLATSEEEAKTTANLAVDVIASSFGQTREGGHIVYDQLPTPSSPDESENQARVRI

[8] = target: T5, Proteasome subunit beta (Trypanosoma cruzi) (UniProt O96673); assay: Trypanosoma cruzi proteasome chymotrypsin-like activity (TcProtChymo) assay.; format: functional; design: scale not given: in the data most compounds retested in dose-response had high values; settings: 9.37 µM
T5 sequence (whole entry): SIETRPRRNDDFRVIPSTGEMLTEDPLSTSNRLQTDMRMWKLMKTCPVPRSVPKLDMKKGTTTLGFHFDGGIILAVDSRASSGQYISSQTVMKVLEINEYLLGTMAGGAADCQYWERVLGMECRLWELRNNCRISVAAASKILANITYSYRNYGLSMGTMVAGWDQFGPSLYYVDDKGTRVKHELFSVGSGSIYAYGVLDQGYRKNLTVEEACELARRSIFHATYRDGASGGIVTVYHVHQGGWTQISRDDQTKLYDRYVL

Homo sapiens = species: Homo sapiens; assay: To identify inhibition of the IFN signalling (Jak-Stat) pathway via expression of an eGFP reporter gene under the control of an IFN-stimulated response element (ISRE) containing MxA promoter.; format: functional; design: scale not given: direction of the effect not stated beside the values; settings: 30 µM
[9] = target: Shiga toxin 2 (Escherichia coli O157:H7) (UniProt P09385+P09386); assay: E. coli 0.157:H7 Shiga Toxin SOP - stx2 screening assay; format: functional; design: scale not given: direction of the effect not stated beside the values; settings: 30 µM
[10] = target: T6, Tyrosyl-tRNA synthetase, putative (Trypanosoma cruzi (strain CL Brener)) (UniProt Q4DSP6); assay: Trypanosoma cruzi tyrosyl tRNA synthetase (TcYRS) _High Tyrosine SOP; format: functional; design: scale not given: in the data most compounds retested in dose-response had high values; settings: 30 µM
T6 sequence (whole entry): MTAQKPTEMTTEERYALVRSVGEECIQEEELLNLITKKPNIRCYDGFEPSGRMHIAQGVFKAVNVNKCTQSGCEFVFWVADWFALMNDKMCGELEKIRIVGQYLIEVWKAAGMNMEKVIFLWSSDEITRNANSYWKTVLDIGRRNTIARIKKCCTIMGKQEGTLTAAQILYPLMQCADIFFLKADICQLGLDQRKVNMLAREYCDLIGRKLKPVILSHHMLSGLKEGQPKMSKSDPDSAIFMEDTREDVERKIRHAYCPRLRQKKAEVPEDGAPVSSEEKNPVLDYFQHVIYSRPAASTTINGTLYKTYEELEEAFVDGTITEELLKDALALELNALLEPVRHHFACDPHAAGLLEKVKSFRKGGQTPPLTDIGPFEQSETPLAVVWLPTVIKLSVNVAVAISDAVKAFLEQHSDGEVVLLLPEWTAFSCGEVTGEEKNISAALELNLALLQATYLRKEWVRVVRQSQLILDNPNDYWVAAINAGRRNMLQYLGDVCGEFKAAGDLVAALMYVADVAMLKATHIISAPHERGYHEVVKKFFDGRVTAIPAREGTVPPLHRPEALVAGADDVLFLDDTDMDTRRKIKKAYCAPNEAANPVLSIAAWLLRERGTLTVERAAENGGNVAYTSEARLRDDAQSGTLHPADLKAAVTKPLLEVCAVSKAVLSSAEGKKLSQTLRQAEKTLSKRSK

[11] = target: T6, Tyrosyl-tRNA synthetase, putative (Trypanosoma cruzi (strain CL Brener)); assay: Trypanosoma cruzi tyrosyl tRNA synthetase (TcYRS) SOP; format: functional; design: scale not given: direction of the effect not stated beside the values; settings: 30 µM
[12] = target: Chromo domain-containing protein 1 (Saccharomyces cerevisiae (strain ATCC 204508 / S288c) (Baker's yeast)) (UniProt P32657); assay: ScCHD-1 Enzyme Inhibition Assay; format: functional; design: scale not given: in the data most compounds retested in dose-response had high values; settings: 30 µM
Chromo domain-containing protein 1 (Saccharomyces cerevisiae (strain ATCC 204508 / S288c) (Baker's yeast)), sequence (P32657 whole entry, the tested form may be a part): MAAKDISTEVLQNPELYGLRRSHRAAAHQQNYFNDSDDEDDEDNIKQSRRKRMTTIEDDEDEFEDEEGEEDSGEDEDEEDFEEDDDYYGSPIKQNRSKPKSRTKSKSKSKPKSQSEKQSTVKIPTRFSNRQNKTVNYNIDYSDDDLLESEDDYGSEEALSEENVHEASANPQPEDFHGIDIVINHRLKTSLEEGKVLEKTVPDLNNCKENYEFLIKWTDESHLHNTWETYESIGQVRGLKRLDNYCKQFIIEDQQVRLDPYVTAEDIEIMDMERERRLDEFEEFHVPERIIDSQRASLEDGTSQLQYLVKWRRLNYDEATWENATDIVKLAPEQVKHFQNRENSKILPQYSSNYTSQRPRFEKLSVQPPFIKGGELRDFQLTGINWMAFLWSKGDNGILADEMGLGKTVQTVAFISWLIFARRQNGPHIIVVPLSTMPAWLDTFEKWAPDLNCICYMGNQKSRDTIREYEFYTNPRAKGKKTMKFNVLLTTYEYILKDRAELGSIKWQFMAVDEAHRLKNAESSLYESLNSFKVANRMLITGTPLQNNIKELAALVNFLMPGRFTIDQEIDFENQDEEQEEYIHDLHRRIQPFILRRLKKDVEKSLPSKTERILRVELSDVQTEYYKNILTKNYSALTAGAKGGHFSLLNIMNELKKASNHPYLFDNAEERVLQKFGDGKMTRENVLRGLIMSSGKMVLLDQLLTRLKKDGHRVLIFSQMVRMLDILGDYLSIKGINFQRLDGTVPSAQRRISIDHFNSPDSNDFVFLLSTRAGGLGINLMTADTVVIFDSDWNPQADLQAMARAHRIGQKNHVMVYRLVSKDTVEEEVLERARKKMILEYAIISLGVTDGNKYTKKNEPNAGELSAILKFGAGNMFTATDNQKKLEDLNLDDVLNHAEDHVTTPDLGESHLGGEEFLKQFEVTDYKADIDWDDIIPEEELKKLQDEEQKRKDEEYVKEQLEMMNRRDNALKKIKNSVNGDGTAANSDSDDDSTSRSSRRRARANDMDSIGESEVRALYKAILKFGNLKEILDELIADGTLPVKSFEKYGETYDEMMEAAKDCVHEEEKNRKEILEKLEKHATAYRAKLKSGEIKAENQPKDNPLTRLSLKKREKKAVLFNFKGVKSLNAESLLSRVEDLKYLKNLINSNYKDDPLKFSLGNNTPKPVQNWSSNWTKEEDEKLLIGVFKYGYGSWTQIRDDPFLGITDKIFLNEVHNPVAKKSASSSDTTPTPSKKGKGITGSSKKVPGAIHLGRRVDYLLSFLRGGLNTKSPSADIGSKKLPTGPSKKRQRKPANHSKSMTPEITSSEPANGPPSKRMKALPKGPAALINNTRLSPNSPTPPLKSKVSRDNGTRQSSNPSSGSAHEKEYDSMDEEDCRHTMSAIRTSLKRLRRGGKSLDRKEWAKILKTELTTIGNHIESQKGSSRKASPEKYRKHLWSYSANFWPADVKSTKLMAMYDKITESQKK

With `Oc1ccc(Cl)cc1Cl` the PXC50 ([1]; MAX_EFFECT 9.315589354) was < 3 and the PXC50 ([1]; MAX_EFFECT 10.1511879) was < 3.

For `Cc1nc(N2CCN(C(=O)C(C)C)CC2)c2c3c(sc2n1)CC(C)CC3` (stereo unspecified), the PXC50 ([1]; MAX_EFFECT 28.46347607) was < 4 and the PXC50 ([1]; MAX_EFFECT 29.26208651) was < 4.

In the case of `COc1cccc(CC(C)NC(=O)NCc2ccn(C)c2)c1` (stereo unspecified), the PXC50 ([1]; MAX_EFFECT 39.40455342) is reported as < 4, the PXC50 ([1]; MAX_EFFECT 41.30434783) is reported as < 4 and the PXC50 ([1]; MAX_EFFECT 46.2585034) is reported as < 4.

In the case of `Clc1cc(CN2CCCN3CCCC3C2)c2ncccc2c1` (stereo unspecified), the PXC50 ([1]; BOTTOM 3.20477061, HILLSLOPE 1.084567425, MAX_EFFECT 62.37623762, TOP 100.0) is reported as 4.18, the PXC50 ([1]; BOTTOM 6.472550683, HILLSLOPE 0.834102773, MAX_EFFECT 67.39130435, TOP 100.0) is reported as 4.08 and the PXC50 ([1]; BOTTOM 6.940148658, HILLSLOPE 1.034617946, MAX_EFFECT 59.85663082, TOP 100.0) is reported as 4.1.

`CCc1nc(CNC(C)Cn2cccn2)cs1` (stereo unspecified) showed a Percent Effect [2] of -1.58%, a Percent Effect [3] of 13.5% and a Percent Effect [4] of 5.32%. The Percent Effect [5] was -19.1%, the Percent Effect [6] was 12.1% and the Percent Effect (Trypanosoma cruzi) was 2.36%. For the same molecule, the Percent Effect [7] was -12%, the Percent Effect [8] was 9.73% and the Percent Effect (Homo sapiens) was 14.4%. It also gave a Percent Effect [9] of 9.22%, a Percent Effect [10] of 12.3% and a Percent Effect [11] of 30.9%. It also gave a Percent Effect [12] of -13.1%.

For `NCC1(c2cccc(Br)c2)CCOCC1`, the Percent Effect [2] was -5.22%, the Percent Effect [3] was 2.7% and the Percent Effect [4] was 5.62%. It also gave a Percent Effect [5] of -4.06%, a Percent Effect [6] of -6.14% and a Percent Effect (Trypanosoma cruzi) of -2.93%. For the same molecule, the Percent Effect [7] was -22.5%, the Percent Effect [8] was 8.2% and the Percent Effect (Homo sapiens) was 2.44%. It also gave a Percent Effect [9] of -23.5%, a Percent Effect [10] of 8.91% and a Percent Effect [11] of -6.1%. For the same molecule, the Percent Effect [12] was -2.29%.
